Experimental data: the OligoGym collection

biological target: PQLC1; experiment: pooled miR-30 sensor sort-seq; sequence = guide strand; conditions: shRNA

Compared with TTGACTTCTTCATCCTTGCTAT, TCGAAGTCCAGGAAGGACCGCC is lower in sensor-assay potency score (higher = more potent): 0.0479 for the first, -0.0699 for the second.

First: TTGAGCTCGTTGGCCACACGGA
Second: TCTGCAGCTGTAAAGGAGCGGC
The sensor-assay potency score (higher = more potent) of the first is higher: -0.78 for the first, -0.795 for the second.

Compared with TAGGTGGAGAAGCCGTCGGCGT, TGCACGTAGTCCGAGAAGCTGC is higher in sensor-assay potency score (higher = more potent): -1.4 for the first, -1.19 for the second.

First: TTGATGCTCATGCCCTCCGTGG
Second: TTCTTCATCCTTGCTATCTGCA
The sensor-assay potency score (higher = more potent) of the first is lower: -1.49 for the first, -0.201 for the second.

First: ATGAGCACCATCTTGATGCTCA
Second: TAGTCCGAGAAGCTGCTCCACT
The sensor-assay potency score (higher = more potent) of the first is higher: -0.811 for the first, -0.969 for the second.

AACCTTGACTTCTTCATCCTTG was tested, and the sensor-assay potency score (higher = more potent) was 0.292.

biological target: PRADC1; experiment: as above; conditions: shRNA

First: ATGCTGGTGACATTGACTGGGA
Second: TGAATCTGCTCATACCTTGTGT
The sensor-assay potency score (higher = more potent) of the first is lower: -1 for the first, -0.084 for the second.

First: TAGCATGAGACACCCTTGGGGG
Second: TCATGTAGCCGTCTCGGCCGAG
The sensor-assay potency score (higher = more potent) of the first is higher: -0.696 for the first, -1.06 for the second.

Going from TAAACCACTCCAACAACTGCTG to AAAGATACCACCAAAGTCCTTG, the sensor-assay potency score (higher = more potent) rises from 0.158 to 0.163.

First: TCTTGTAGCATGAGACACCCTT
Second: TTTTGTTTCGGGTTCTAGCCAG
The sensor-assay potency score (higher = more potent) of the first is higher: -0.0908 for the first, -0.533 for the second.

Compared with TTTGTTTCGGGTTCTAGCCAGA, TTGTGTGAAAGATACCACCAAA is lower in sensor-assay potency score (higher = more potent): -0.698 for the first, -1.24 for the second.

Going from TGGATGAAGAAACCGTTGCTGA to ATCATCTCCACGTAGAAGCTGT, the sensor-assay potency score (higher = more potent) rises from -1.26 to -0.485.

biological target: PRAMEF6; experiment: as above; conditions: shRNA

Going from TTAGTTATTGTGAGGACCTTTA to ATCAGCATCATAACTCTCCCGG, the sensor-assay potency score (higher = more potent) rises from -0.654 to -0.511.

First: TTGGAGGCAGCACAGCTTGAGG
Second: TTTTGGAGGCAGCACAGCTTGA
The sensor-assay potency score (higher = more potent) of the first is higher: -1.39 for the first, -1.46 for the second.

Going from TACAGCTCCACGCATAAGTTTT to TTGGGTAAGCAGTGCATCCAGC, the sensor-assay potency score (higher = more potent) rises from -1.43 to -0.474.

Going from TCAGCATCATAACTCTCCCGGG to TTGGACAGTCCTGCACTGGTGT, the sensor-assay potency score (higher = more potent) rises from -0.662 to -0.525.

In the case of TATTGTGAGGACCTTTAACGAG, the sensor-assay potency score (higher = more potent) was -1.02.

biological target: PRB2; experiment: as above; conditions: shRNA

Compared with TTGAGGATTGTTGCCTTCTTGT, GAGGAGATCGAGAACTTCGGGA is lower in sensor-assay potency score (higher = more potent): -0.928 for the first, -0.989 for the second.

First: TTGAGGCTGGTTGCCTCCTTGT
Second: TGGCTTTCCTGCTATTAGGGAG
The sensor-assay potency score (higher = more potent) of the first is lower: -1.75 for the first, -0.778 for the second.

Compared with ACTTGTTGTCTCCTTGTGGGGG, TTCGGGACTTGTTGTCTCCTTG is higher in sensor-assay potency score (higher = more potent): -0.828 for the first, -0.146 for the second.

Compared with TCGGGACTTGTTGTCTCCTTGT, TTTGGGACTTGTTGTCTCCTTG is higher in sensor-assay potency score (higher = more potent): -0.96 for the first, -0.1 for the second.
